Rab9 prom act: activates the Rab9 promoter; Huh7 Rab9 promoter-luciferase reporter, luminescence, 24 h; Potency, µM (highest dose often 9.22 µM), for the others: top-dose activation, negative = inhibition, hits mostly activators; hit rate 2.8% among 320,000; further: % of control where 0% means no effect; nearly all actives have a fitted effect of over 60% in size
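Measured in stably transfected Huh7 cells bearing a Rab9 promoter–luciferase construct: 24 h compound treatment at 37 °C, followed by luminescence detection.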
SMN2 splice enh: SMN2 splice variant enhancement; HEK293 SMN2-luciferase splicing reporter, luminescence, 30-36 h; Potency, µM (top dose mostly 46.1 µM), inactives show at the highest dose activity change, positive = activation, actives largely listed as activators; hit rate 2.8% among 210,000; AID 1458; further: % of control where 0% means no effect; nearly all actives have a fitted effect of over 55% in size
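qHTS luciferase splicing reporter: luminescence rises when SMN2 exon 7 is included in transfected HEK293 cells. Compound exposure lasted 30-36 h at 37C, with 4.5 mM final sodium butyrate as control, followed by a ONE-Glo read.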
NPC1 prom act: activates the NPC1 promoter. Potency, µM (titrated, usually from 9.22 µM), without a hit: at the top dose activation, usual class: activators. AID 485313. Huh7 NPC1 promoter luciferase reporter, 24 h. hit rate 2.4% among 320,000; further: % of control where 0% means no effect; nearly all actives have a fitted effect of over 60% in size
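Luciferase expression driven by the NPC1 promoter was measured in stably transfected Huh7 cells after a 24 h compound incubation, using a luciferase reagent and a luminescence read.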
ELG1 genotoxic: induces genotoxicity in HEK293T cells with luciferase-tagged ELG1. Potency, µM (series often up to 46 µM), without a hit: at the top dose activity change, positive = activation, actives largely listed as activators. HEK293T ELG1-luciferase reporter, luminescence, 16 h. AID 504466. hit rate 1.3% among 330,000; further: % of control where 0% means no effect; nearly all actives have a fitted effect of over 60% in size
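Quantitative HTS format in 1536-well plates. HEK293T ELG1-luciferase reporter cells receive test compound and are incubated 16 hr at 37 °C, 5% CO2; ONE-Glo added, 30 min room temperature, then luminescence read.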
FLuc counter: inhibits or activates purified firefly luciferase, miR-21 counter-screen. P08659. hit rate 6.9% among 360,000. purified FLuc, Km substrates, luminescence inhibition. AID 588342. Potency, µM (doses to about 57.5 µM), for inactives: at the highest dose activity change, negative = inhibition, most hits filed as inhibitors;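 further: plate controls were vehicle for no effect and reference inhibitor for full effect; nearly all actives have a fitted effect of over 55% in size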
Target sequence (P08659 whole entry, looked up): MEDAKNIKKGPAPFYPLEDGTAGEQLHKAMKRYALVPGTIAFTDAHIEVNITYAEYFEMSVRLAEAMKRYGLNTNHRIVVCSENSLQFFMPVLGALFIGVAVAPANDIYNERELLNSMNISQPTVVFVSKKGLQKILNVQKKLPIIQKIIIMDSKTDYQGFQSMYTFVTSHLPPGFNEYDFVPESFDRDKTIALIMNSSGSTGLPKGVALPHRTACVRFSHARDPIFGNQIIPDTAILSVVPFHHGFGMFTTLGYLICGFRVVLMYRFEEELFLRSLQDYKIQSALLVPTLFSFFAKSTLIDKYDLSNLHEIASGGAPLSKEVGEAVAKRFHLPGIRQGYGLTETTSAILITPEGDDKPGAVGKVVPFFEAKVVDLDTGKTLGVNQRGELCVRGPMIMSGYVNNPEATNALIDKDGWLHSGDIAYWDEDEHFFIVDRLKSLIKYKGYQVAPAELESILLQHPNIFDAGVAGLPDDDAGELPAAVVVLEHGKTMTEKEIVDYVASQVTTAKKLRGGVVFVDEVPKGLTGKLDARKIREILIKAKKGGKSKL
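Purified P. pyralis luciferase (10nM final) with 10uM D-luciferin and 10uM ATP (Km levels) in 50mM Tris acetate pH 7.5, 10mM Mg acetate, 0.01% Tween-20, 0.05% BSA; qHTS 6-point titration, ~60 µM downward; luminescence read.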
ELG1 DNA repair: blocks ELG1-dependent DNA repair in HEK293T cells; HEK293T ELG1-luciferase reporter, luminescence, 16 h; DNA damage induced by 5-fluorouridine; Potency, µM (titrated, usually from 46.1 µM), for the others: at the highest dose activity change, negative = inhibition, actives largely listed as inhibitors; hit rate 2.3% among 330,000; AID 504467; further: on the % scale 0 is the no-effect control and ±100 the full control effect; nearly all actives have a fitted effect of over 55% in size
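Cells (2,000 per well) received 5-fluorouridine plus test compound or DMSO and were incubated 16 hr at 37 °C, 5% CO2. Luciferase activity was read by luminescence 30 min after ONE-Glo addition; signal suppression marked inhibition of damage-induced ELG1 function.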
* = called active by the depositor; u = inconclusive; x = not tested or not shown; [ ] = dose if it differs, or a comment. This is a sample that favours compounds with a hit; in the whole collection about 9.2% have one here. The call rests on the fitted dose curve; in most records, active means well fitted curve in the direction sought with a large enough effect; inconclusive means small, poorly fitted or top-dose-only effect, or another doubt; inactive means no such curve, though single readings can be large; an effect the other way counts as inactive or inconclusive. Potency means the concentration at half of the fitted maximal effect.

SMILES	Rab9 prom act	SMN2 splice enh	NPC1 prom act	ELG1 genotoxic	FLuc counter	ELG1 DNA repair
CC(Sc1nnnn1C)C(=O)Nc1nc(-c2ccc(F)c(F)c2)cs1 (stereo unspecified)	-5.9%	x	0.5%	0.8%	x	u
COc1ccccc1C(=O)Nc1ccc(C(=O)O)cc1	-0.9%	9.1%	0.4%	3.3%	-12.7%	15.1%
Cc1ccc2nc(N/N=C\c3ccc([N+](=O)[O-])o3)nc(-c3ccccc3)c2c1	2.7%	-26.5%	0.3%	-18.6%	7.57µM*	20.6µM*
Cc1cc(OCC(=O)O/N=C(\N)Cc2cccs2)ccc1Br	2.4%	7.2%	-1.3%	-0.8%	u	26.5%
O=C(COC(=O)c1cc(=O)c2ccccc2o1)NC1CCCC1	0.4%	0.6%	-12.0%	-0.6%	-4.2%	-24.4%
CC(Sc1nc(N)cc(=O)[nH]1)C(=O)Nc1sc2c(c1C#N)CCCC2 (stereo unspecified)	-1.6%	-61.2%	-10.4%	-1.5%	u	8.2µM*
Cc1ccc(NC(=O)CSc2nnc(-c3cccnc3)n2-c2ccc(C)cc2)cc1	-0.9%	11.4%	-0.8%	4.4%	0.7%	u
N/C(=N\OC(=O)c1ccc2c(c1)OCO2)c1ccncc1	2.51µM*	x	3.16µM*	u	1.51µM*	u
COc1cc(NC(=O)C2CCC(CNc3c(N4CCC(C)CC4)c(=O)c3=O)CC2)cc(OC)c1 (stereo unspecified)	0.6%	-4.6%	-2.2%	u	-0.8%	u
O=c1[nH]c2ccccc2c2cn(-c3ccccc3)nc12	u	x	2.82µM*	u	13.5µM*	u
N=c1c2c(n(Cc3ccccc3)c3c1CCC3)CCC2	-39.2%	-38.1%	-25.4%	-0.6%	-3.3%	2.91µM*
COc1cc(-c2cc(=O)c3ccccc3o2)ccc1O	u	u	21.4%	14.6µM*	u	u
CCOC(=O)c1ccccc1NC(=O)N1CCCN(S(=O)(=O)c2ccc3c(ccn3CC)c2)CC1	x	x	x	x	-11.8%	x
O=C(O)Cc1sc(-c2ccc(Cl)cc2)nc1-c1ccccc1	-0.8%	21.3%	3.7%	0.7%	16.9µM*	5.5%
CCOC(=O)C1(Cc2cccc(OC)c2)CCN(Cc2cccnc2)CC1	14.2%	x	-1.9%	u	5.36µM*	u
C=CCC1(CC=C)CCCN1C(=O)c1cc(COc2ccc(C)nc2)on1	-28.9%	x	-24.1%	17.3%	19µM*	u
Cc1nn(C(=O)c2ccccc2)c(C)c1Sc1ccc(Cl)cc1	x	-10.1%	x	x	-5.9%	x
CC(=O)c1ccc2noc(-c3cccc(C)c3)c2c1	12.5%	-9.0%	4.9%	1.5%	u	0.0%
C/C(=N\Nc1ccc(Cl)c(C(=O)O)c1)c1cccs1	u	x	u	5.5%	u	u
CC(=O)N1CCC(=NNC(=O)c2cc3ccccc3cc2O)CC1	-0.9%	x	4.8%	5.3%	u	1.0%
COc1ccc(CCN(Cc2cccs2)S(=O)(=O)c2ccc(-n3cnnn3)cc2)cc1OC	-5.5%	-64.0%	-4.7%	-10.9%	4.3%	16.4µM*
COc1cccc(NC(=O)CCc2c(C)nc3c4cccnc4nn3c2C)c1	x	-32.0%	x	x	4.0%	x
CCN(C(=O)c1cc2c(Cl)nc3ccc(C)cc3c2s1)c1cc(OC)ccc1OC	x	-21.9%	x	x	1.4%	x
Cc1ccc(-n2c(C)csc2=N)cc1	2µM*	11.2µM*	3.16µM*	5.17µM*	5.36µM*	u
Cc1ccc(-c2nnc(Nc3cccc(O)c3)c3ccccc23)cc1S(=O)(=O)N1CCCCC1	x	-14.0%	x	x	-12.0%	x
SMILES	Rab9 prom act	SMN2 splice enh	NPC1 prom act	ELG1 genotoxic	FLuc counter	ELG1 DNA repair
CC(=O)Nc1ccc(NC(=O)Nc2ccc3c(c2)N(C)C(=O)CS3)cc1	-0.4%	x	-6.1%	-11.9%	-16.8%	u
CCOC(=O)Cn1c(=O)oc2cc(S(=O)(=O)NCc3ccc(F)cc3)ccc21	x	1.8%	x	x	5.5%	x
COc1ccccc1N1CCN(c2ccnc3cc(Cl)ccc23)CC1	-24.6%	x	-31.8%	-18.1%	-2.8%	u
O=C(NCCn1ccc2ccccc21)c1ccc(S(=O)(=O)N2CCCCC2)cc1	-2.1%	-36.2%	-1.6%	-16.1%	6.5%	u
Cc1ccc(C)c(N=Cc2c(O)c3ccccc3oc2=O)c1	-1.0%	x	-1.7%	0.6%	3.01µM*	0.0%
O=C1C(Cl)=C(N2CCCCC2)C(=O)C(Cl)=C1c1cnc(N2CCCCC2)s1	-30.3%	-66.6%	-28.5%	-4.1%	9.53µM*	u
C/C(=N\Nc1nncc2ccccc12)c1ccc(OCC(=O)N(C)C)cc1	u	x	27.3%	15.1%	12µM*	u
O=C(c1ccc(-c2ccccc2Cl)o1)N1CCCC(C(F)(F)F)C1 (stereo unspecified)	u	x	29.4%	u	13.5µM*	u
COC(=O)c1c(NC(=O)c2ccc(C)cc2)csc1C	-1.7%	x	-5.2%	0.5%	10.7µM*	2.2%
O=C(COC(=O)Cc1c(Cl)cccc1Cl)Nc1ccc2[nH]c(=O)[nH]c2c1	-1.5%	x	-0.4%	-0.4%	-6.9%	4.0%
COc1cccc(N(C(=O)c2nc3nccc(C)n3n2)c2nc3ccccc3s2)c1	2µM*	10µM*	u	u	10.7µM*	u
Oc1ccc(/C=N/Nc2ccc(Cl)nn2)cc1O	-0.1%	x	-1.4%	u	u	u
Cc1ccc(-c2nnc(NCc3nc4ccccc4[nH]3)c3ccccc23)cc1S(=O)(=O)N1CCCCC1	-5.2%	-23.9%	-2.6%	-1.2%	5.6%	8.2µM*
COC(=O)COc1cccc(NC(=O)c2ccc(Cl)cc2)c1	-8.5%	0.1%	-2.1%	-5.2%	26.9µM*	-2.5%
Cc1ccc(NC(=O)Cn2cc(C(=O)C3CCCCC3)c3ccccc32)cc1	x	-4.6%	x	x	-9.1%	x
COc1ccc(-c2nsc(SCC(=O)Nc3ccc4c(c3)OCO4)n2)cc1	23.2%	9.0%	16.9%	16.5%	-6.2%	u
Cc1ccc(C(=O)N2CCc3ccccc32)o1	1.58µM*	7.94µM*	2.24µM*	u	9.53µM*	u
COc1cccc(C(=O)Nc2cccc(-c3cn4c(C)csc4n3)c2)c1OC	x	x	x	x	7.57µM*	x
COC(=O)c1c(NC(=S)NC(=O)c2ccco2)sc2c1CCCC2	-6.2%	-5.2%	-11.4%	8.0%	u	u
O=C(Nc1ccc(Cl)cc1)Nc1cc([N+](=O)[O-])ccc1F	-0.6%	-16.2%	0.9%	-12.7%	u	13µM*
CCN(CC)S(=O)(=O)c1cccc(C(=O)N/N=C(\C)c2cccs2)c1	3.16µM*	11.2µM*	3.55µM*	u	10.7µM*	u
CCC(=O)N1CCc2cc(S(=O)(=O)NC(Cc3ccccc3)C(=O)Nc3ccccc3C)ccc21 (stereo unspecified)	x	1.3%	x	x	-6.0%	x
Cc1ccc(-n2ncc3c(N4CCCCCC4)ncnc32)cc1Cl	x	x	x	x	0.426µM*	x

Source: PubChem BioAssay
